Data as given in PubChem BioAssay (NCATS).
Records with an inconclusive call do not appear. Active and inactive are the calls of the source. The call rests on the fitted dose curve; in most records, active means well fitted cell-killing curve with a large enough effect; inconclusive means small, poorly fitted or top-dose-only effect, or effect the other way; inactive means flat fitted curve, though single readings scatter.

Legend:
Experiment in all cases: Primary qHTS to identify gynecologic anti-cancer compounds using libraries of approved drugs and bioactive compounds (AID 1345084); further: nearly all actives have a fitted effect of over 55% in size
Settings in all cases: Gynecologic cancer cell panel viability, ATPlite luminescence, 48 h; series mostly up to 57.5 µM
OV90 = system: OV90
Method in brief: (§1)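 48 h compound exposure at 37 C, 5% CO2; five-point qHTS. ATPlite luminescence readout of cell ATP.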

PA-1 = system: PA-1
Method in brief: as §1

SKOV3 = system: SKOV3
Method in brief: as §1

Tov-21-G = system: Tov-21-G
Method in brief: as §1

Tov112D = system: Tov112D
Method in brief: as §1
On the % scale 0 is the no-effect control and ±100 the full control effect.

COc1cc(C(C)=O)ccc1O[C@@H]1O[C@H](CO)[C@@H](O)[C@H](O)[C@H]1O
inactive: Potency (OV90) | Potency (PA-1) | Potency (SKOV3) | Potency (Tov-21-G) | Potency (Tov112D)

C[C@@H]1CC2OC(=O)C3=C2C(CCC3O)[C@@]12C[C@@H](c1ccoc1)OC2=O (stereo not given in full)
inactive: Potency (OV90) | Potency (PA-1) | Potency (SKOV3) | Potency (Tov-21-G) | Potency (Tov112D)

COc1ccc(CC(NC(C)=O)C(=O)O)cc1 (stereo not given)
inactive: Potency (OV90) | Potency (PA-1) | Potency (SKOV3) | Potency (Tov-21-G) | Potency (Tov112D)

C[C@@H]1CC[C@]2(C(=O)O[C@@H]3O[C@H](CO[C@@H]4O[C@H](CO)[C@@H](O[C@@H]5O[C@@H](C)[C@H](O)[C@@H](O)[C@H]5O)[C@H](O)[C@H]4O)[C@@H](O)[C@H](O)[C@H]3O)CC[C@]3(C)C(=CCC4[C@@]5(C)C[C@@H](O)[C@H](O)[C@@](C)(CO)C5CC[C@]43C)C2[C@H]1C (stereo not given in full)
inactive: activity change, negative = cytotoxicity (OV90) -1.43% [at 11.6 µM] | activity change, negative = cytotoxicity (PA-1) 6.43% [at 11.6 µM] | activity change, negative = cytotoxicity (SKOV3) 21.1% [at 11.6 µM] | activity change, negative = cytotoxicity (Tov-21-G) 3.06% [at 11.6 µM] | activity change, negative = cytotoxicity (Tov112D) 3.29% [at 11.6 µM]

CC(=O)OC1C(O)/C(C)=C\C2C(OC(=O)c3ccccc3)C(C)CC2(OC(C)=O)C(OC(C)=O)C(C)/C=C/C(C)(C)C1OC(C)=O (stereo not given)
inactive: Potency (OV90) | Potency (PA-1) | Potency (SKOV3) | Potency (Tov-21-G) | Potency (Tov112D)

Cc1ncc([N+](=O)[O-])n1C[C@H](O)CN1CCOCC1
inactive: Potency (OV90) | Potency (PA-1) | Potency (SKOV3) | Potency (Tov-21-G) | Potency (Tov112D)

C=C1C[C@]23C[C@@]1(O)CC[C@H]2[C@@]12C=C[C@H](O)[C@@](C)(C(=O)O1)[C@H]2[C@@H]3C(=O)O
inactive: Potency (OV90) | Potency (PA-1) | Potency (SKOV3) | Potency (Tov-21-G) | Potency (Tov112D)

CC(=O)NC1C(OC2CCC3(C)C(CCC4(C)C3CC=C3C5CC(C)(C)CCC5(C(=O)O)C(O)CC34C)C2(C)C)OC(CO)C(O)C1O (stereo not given)
inactive: Potency (OV90) | Potency (PA-1) | Potency (SKOV3) | Potency (Tov-21-G) | Potency (Tov112D)

COc1ccc(/C=C/C(=O)N2CCCC2)cc1
inactive: Potency (OV90) | Potency (PA-1) | Potency (SKOV3) | Potency (Tov-21-G) | Potency (Tov112D)

COC(=O)C(CC1(O)c2ccccc2N2C(=O)C(CC(C)C)NC21)n1cnc2ccccc2c1=O (stereo not given)
inactive: Potency (OV90) | Potency (PA-1) | Potency (SKOV3) | Potency (Tov-21-G) | Potency (Tov112D)

C[C@@H]1O[C@@H](O[C@H]2[C@H](O[C@H]3[C@H](O[C@H]4CC[C@@]5(C)C(CC[C@]6(C)C5CC=C5[C@@H]7CC(C)(C)C[C@@H](O)[C@]7(C)CC[C@]56C)[C@@]4(C)CO)O[C@H](C(=O)O)[C@@H](O)[C@@H]3O)O[C@H](CO)[C@H](O)[C@@H]2O)[C@H](O)[C@H](O)[C@H]1O (stereo not given in full)
inactive: activity change, negative = cytotoxicity (OV90) 7.08% [at 11.6 µM] | activity change, negative = cytotoxicity (PA-1) 4.96% [at 11.6 µM] | activity change, negative = cytotoxicity (SKOV3) 11% [at 11.6 µM] | activity change, negative = cytotoxicity (Tov-21-G) 5.74% [at 11.6 µM] | activity change, negative = cytotoxicity (Tov112D) 0.964% [at 11.6 µM]

CC1(C)CC[C@]2(C(=O)O[C@@H]3O[C@H](CO)[C@@H](O)[C@H](O)[C@H]3O)CC[C@]3(C)C(=CCC4[C@@]5(C)CC[C@H](O[C@@H]6O[C@H](C(=O)O)[C@@H](O[C@@H]7O[C@H](CO)[C@@H](O)[C@H](O)[C@H]7O)[C@H](O)[C@H]6O[C@@H]6O[C@H](CO)[C@@H](O)[C@H](O)[C@H]6O)C(C)(C)C5CC[C@]43C)C2C1 (stereo not given in full)
inactive: activity change, negative = cytotoxicity (OV90) 4.99% [at 11.6 µM] | activity change, negative = cytotoxicity (PA-1) 18.4% [at 11.6 µM] | activity change, negative = cytotoxicity (SKOV3) 10.3% [at 11.6 µM] | activity change, negative = cytotoxicity (Tov-21-G) -2% [at 11.6 µM] | activity change, negative = cytotoxicity (Tov112D) 6.91% [at 11.6 µM]

CC(C)NC(=O)c1ccc(C#Cc2ccncc2)cn1
inactive: Potency (OV90) | Potency (PA-1) | Potency (SKOV3) | Potency (Tov-21-G) | Potency (Tov112D)

COc1c(C)c(OCC(O)C(C)(C)O)cc2c1CNC2=O (stereo not given)
inactive: Potency (OV90) | Potency (PA-1) | Potency (SKOV3) | Potency (Tov-21-G) | Potency (Tov112D)

C/C=C/C=C/C1=C2C(=O)C3(C)C4C(C(=O)CC(O)/C=C/C)=C(O1)C1(C)C2C2(C)OC1(O)C4(C)OC23O (stereo not given)
inactive: Potency (OV90) | Potency (PA-1) | Potency (SKOV3) | Potency (Tov-21-G) | Potency (Tov112D)

COc1cc(C)c(C(=O)O[C@@H]2[C@H](O)[C@@H](CO)O[C@H]2n2ccc(=O)[nH]c2=O)c(OC)c1
inactive: Potency (OV90) | Potency (PA-1) | Potency (SKOV3) | Potency (Tov-21-G) | Potency (Tov112D)

N#Cc1cccc(-c2c[nH]c3ncnc(N4CCOCC4)c23)c1
inactive: Potency (OV90) | Potency (PA-1) | Potency (SKOV3) | Potency (Tov-21-G) | Potency (Tov112D)

O=C(O)c1ccnc(-c2cc(C(=O)NCCc3ccccc3)ccn2)c1
inactive: Potency (OV90) | Potency (PA-1) | Potency (SKOV3) | Potency (Tov-21-G) | Potency (Tov112D)

O=C(OCC1OC(Oc2ccc(O)cc2COC(=O)C2(O)C(O)CCC(=O)C2OC(=O)C2C=CCC2)C(OC(=O)C2C=CCC2)C(O)C1O)C1C=CCC1 (stereo not given)
inactive: Potency (OV90) | Potency (PA-1) | Potency (SKOV3) | Potency (Tov-21-G) | Potency (Tov112D)

COC(=O)C1=COC(OC2OC(CO)C(O)C(O)C2O)C2C(C)C(OC(=O)/C=C/c3ccc(O)cc3)C(O)C12 (stereo not given)
inactive: Potency (OV90) | Potency (PA-1) | Potency (SKOV3) | Potency (Tov-21-G) | Potency (Tov112D)

COC(=O)C1=CO[C@@H](O[C@@H]2O[C@H](CO)[C@@H](O)[C@H](O)[C@H]2O)[C@@H]2[C@@H](C)[C@@H](OC(=O)/C=C/c3ccccc3)[C@@H](O)[C@H]12
inactive: Potency (OV90) | Potency (PA-1) | Potency (SKOV3) | Potency (Tov-21-G) | Potency (Tov112D)
